Source: PubChem
CHX counter – Cycloheximide Counterscreen for Small Molecule Inhibitors of Shiga Toxin. cell reporter, cycloheximide protein synthesis inhibition counterscreen. max response, %. actives 12% (n = 300,000). AID 2314, 2010; in the data active means max response mostly above about 13%, no sharp cut-off; inactive means mostly below about 14%; further: read at 38.3 µM for the half of the compounds with a filed dose
SARS PLpro yeast – qHTS of Yeast-based Assay for SARS-CoV PLP. S. cerevisiae expressing SARS-CoV PLpro, growth rescue. Potency, µM (top dose mostly 32.9 µM), hits mostly activators. actives 0.19% (n = 330,000). AID 485353, 2010; calls by dose curve; further: nearly all actives have a fitted effect of over 55% in size
Pf growth 48h – Primary qHTS for delayed death inhibitors of the malarial parasite plastid, 48 hour incubation; P. falciparum luciferase growth in erythrocytes, 48 h; actives 5.9% (n = 310,000); Potency, µM (series often up to 28.7 µM), most hits filed as inhibitors
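Read-out is firefly luciferase luminescence from an integrated reporter in P. falciparum, so falling signal marks reduced parasite growth. Infected erythrocytes were at 2% hematocrit and 0.1% parasitemia (final) in Albumax-supplemented RPMI 1640.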
Shiga toxin inh – A qHTS for Small Molecule Inhibitors of Shiga Toxin; Vero cells, Shiga toxin protein synthesis inhibition reporter; AID 2315, 2010; inhibition, % at 38.7 µM; actives 9.2% (n = 290,000); in the data active means inhibition mostly above about 28%, no sharp cut-off; inactive means mostly below about 43%
AMA1 RON2 block – qHTS for Inhibitors of AMA1-RON; Towards Development of Antimalarial Drug Lead: Primary Screen; Plasmodium falciparum AMA1 (3D7) - RON2 peptide interaction; AlphaScreen AMA1-biotinylated RON2 peptide binding; Potency, µM (highest dose often 58.2 µM), usual class: inhibitors; actives 0.2% (n = 360,000); AID 720542, 2013; further: nearly all actives have a fitted effect of over 45% in size
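AMA1 (3D7) with his tag at 25 nM final met compounds first, then biotinylated RON2 peptide at 25 nM; detection used donor plus acceptor beads, 10 µg/mL apiece, read by AlphaScreen after 30 min at room temperature.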
Pf growth 96h – Primary qHTS for delayed death inhibitors of the malarial parasite plastid, 96 hour incubation; actives 6.9% (n = 320,000); Potency, µM (highest dose often 28.7 µM), actives largely listed as inhibitors; P. falciparum luciferase reporter growth, 96 h; AID 504834, 2011
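Delayed-death screen, second-generation endpoint: infected erythrocytes, 2% hematocrit, 0.05% parasitemia final; 96 hours at 37 C, 5% CO2; luciferase detection reagent; luminescence decrease equals reduced growth.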
A number is an active result; . = inactive; ? = inconclusive; / = no result given. The list is not random: actives were taken first. Their share in the collection is about 19%. Unless noted, the call rests on the fitted dose curve; in most records, active means well fitted curve in the direction sought with a large enough effect; inconclusive means small, poorly fitted or top-dose-only effect, or another doubt; inactive means no such curve, though single readings can be large; an effect the other way counts as inactive or inconclusive.

SMILES | CHX counter | SARS PLpro yeast | Pf growth 48h | Shiga toxin inh | AMA1 RON2 block | Pf growth 96h
CCN(CC(=O)Nc1ccc(N2CCOCC2)cc1)C(=O)c1ccc(C(F)(F)F)cc1 | . | . | . | . | . | .
C=CCOC(=O)C1=C(C)NC(=O)NC1c1ccc(O)cc1 (centres undefined) | . | . | . | . | . | .
CC1CCN(C(=O)C2CCN(S(=O)(=O)c3cccs3)CC2)CC1 | 17 | . | . | . | . | .
O=C(NN=Cc1ccc(F)c(F)c1)c1ccc(NS(=O)(=O)c2cccs2)cc1 | / | . | / | / | . | /
COc1cc(C(C)=O)ccc1OCc1cc(C(=O)N(C)CCC2CCCCO2)no1 (centres undefined) | 53 | . | . | 101 | . | .
Cc1cc(C)c(S(=O)(=O)N(C2=NCCS2)S(=O)(=O)c2c(C)cc(C)cc2C)c(C)c1 | . | . | 15µM | . | . | ?
Cc1ccc(CNC(=O)c2nnc(CS(=O)(=O)c3ccccc3)o2)cc1 | . | . | ? | . | . | ?
CCN(CCn1cccn1)C(=O)c1ccc2nc(Cc3ccc(OC)cc3)oc2c1 | 23.1 | . | . | . | . | ?
C/C(=N\NC(N)=S)c1ccccc1 | . | . | . | . | . | ?
O=C(N/N=C/c1ccc2c(c1)OCO2)c1ccc(NS(=O)(=O)c2cccs2)cc1 | 24.2 | . | . | 80.9 | . | .
COc1ccc(C)cc1S(=O)(=O)N(CC(=O)Nc1cccc([N+](=O)[O-])c1)c1ccccc1 | . | . | ? | . | . | 12µM
COCCN1CCN(C(=O)c2ccc3nc(Cc4ccc(OC)c(OC)c4)oc3c2)CC1 | . | . | . | . | . | ?
COc1ccc(-c2[nH]c3ccccc3c2SCCNC(=O)c2cc3ccccc3oc2=O)cc1 | . | . | . | . | . | 9.3µM
O=C(Nc1ccc(Br)cn1)c1ccc(COc2c(F)c(F)cc(F)c2F)o1 | / | . | . | / | . | .
O=S(=O)(c1ccc(SCc2ccc(Cl)cc2)nc1)N1CCCC1 | / | . | 12µM | / | . | ?
N#Cc1c(N)n(CCOC(=O)c2cccc(Br)c2)c2nc3ccccc3nc12 | . | / | . | . | . | ?
CCCS(=O)(=O)NC(=O)C1(C)CCCN(C(=O)COc2ccccc2)C1 (centres undefined) | / | / | / | / | . | /
COc1ccc(-c2ccc3c(c2)O[C@H](CN(C)C(=O)Nc2ccccc2F)[C@@H](C)CN([C@H](C)CO)S3(=O)=O)cc1 | / | / | / | / | . | /
CC1(C)CC(=O)c2sc(NC(=O)C3COc4ccccc4O3)nc2C1 (centres undefined) | 34 | . | . | 32 | . | .
O=C(NCc1ccccc1Cl)c1nnc(CS(=O)(=O)c2ccccc2)o1 | . | . | 5.22µM | . | . | .
CC(C)(C)NC(=O)CN(C(=O)c1csnn1)c1cccc2c1CCCC2 | . | . | . | . | . | ?
CCN(CC)C(=S)Nc1cc(C(=O)OC)ccc1C(=O)OC | . | . | . | . | . | ?
O=C(Cn1nc(Cc2ccncc2)c2ccccc2c1=O)N1CCc2ccccc2C1 | . | . | . | . | . | .
CS(=O)(=O)N1N=C(c2ccc(Br)cc2)CC1c1cccs1 (centres undefined) | 32 | . | / | 48 | . | .
O=C1[C@H]2[C@@H](c3ccccc3)N[C@]3(CCCN(CC4CCCCC4)C3=O)[C@H]2C(=O)N1Cc1ccccc1 | / | / | / | / | . | /
SMILES | CHX counter | SARS PLpro yeast | Pf growth 48h | Shiga toxin inh | AMA1 RON2 block | Pf growth 96h
CCCCc1cc(=O)oc2cc(C)cc(OC(C)C(=O)NCc3cccnc3)c12 (centres undefined) | . | . | ? | . | . | 16.5µM
COc1ccc(NC(C)=O)cc1CNC(=O)CN1CCOCC1 | . | / | . | . | . | .
COc1ccc2c(c1)CC/C(=C/c1ccccn1)C2=O | 55 | . | . | 100 | . | .
CCOc1ccc(Cl)cc1S(=O)(=O)n1nnc2ccccc21 | . | . | . | . | . | /
CN1CC[C@H](CN2c3ccccc3Sc3ccccc32)C1 | / | / | 3.79µM | / | / | 4.78µM
CCn1c(SCC(=O)Nc2ccc(C)cc2)nc2sc3c(c2c1=O)CCN(C)C3 | . | . | 3.7µM | . | . | 0.37µM
